# Assay outcomes as filed in PubChem BioAssay.
# Luc counter – counter-screen: inhibitors of Kinase-Glo firefly luciferase | Q27757 | Kinase-Glo luciferase, ATP luminescence, 8 min | Potency, µM (doses to about 38.3 µM), for inactives: top-dose activity change, negative = inhibition, hits mostly inhibitors | 200,000 compounds, 0.28% hits | AID 1379; note: % is set by controls: 0 for no effect and ±100 for the full control effect; nearly all actives have a fitted effect of over 60% in size
#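 Compound is pinned into ATP-containing buffer (10 uM ATP, imidazole pH 7.2, 7 mM MgCl2). Kinase-Glo luciferase reagent is then added. Light output is recorded following an 8-min room-temperature incubation.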
# FLuc counter – firefly luciferase modulation, counter-screen for miR-21 project; AID 588342; Potency, µM (highest dose often 57.5 µM), for the others: at the top dose activity change, negative = inhibition, usual class: inhibitors; P08659; 360,000 compounds, 6.9% hits; purified FLuc, Km substrates, luminescence inhibition;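 note: plate controls were vehicle for no effect and reference inhibitor for full effect; nearly all actives have a fitted effect of over 55% in size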
# Target sequence (P08659 whole entry, looked up): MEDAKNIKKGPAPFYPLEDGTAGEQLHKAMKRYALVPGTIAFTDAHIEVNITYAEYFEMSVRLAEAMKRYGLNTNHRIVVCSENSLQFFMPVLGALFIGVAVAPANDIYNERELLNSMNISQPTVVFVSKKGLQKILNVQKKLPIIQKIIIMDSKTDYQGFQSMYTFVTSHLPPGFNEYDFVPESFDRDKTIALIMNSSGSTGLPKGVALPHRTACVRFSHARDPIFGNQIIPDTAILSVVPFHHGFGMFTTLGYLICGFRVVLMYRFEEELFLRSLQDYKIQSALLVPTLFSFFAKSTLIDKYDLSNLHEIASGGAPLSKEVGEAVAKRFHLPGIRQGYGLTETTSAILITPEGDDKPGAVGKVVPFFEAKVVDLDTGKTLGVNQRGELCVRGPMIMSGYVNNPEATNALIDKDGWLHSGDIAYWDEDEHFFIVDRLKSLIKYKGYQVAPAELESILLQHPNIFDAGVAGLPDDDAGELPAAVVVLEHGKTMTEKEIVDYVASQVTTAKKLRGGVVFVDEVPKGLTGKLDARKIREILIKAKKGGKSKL
#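 Purified P. pyralis luciferase (10nM final) with 10uM D-luciferin and 10uM ATP (Km levels) in 50mM Tris acetate pH 7.5, 10mM Mg acetate, 0.01% Tween-20, 0.05% BSA; qHTS 6-point titration, ~60 µM downward; luminescence read.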
# NPC1 promoter act – activators of NPC1 promoter; Huh7 NPC1 promoter luciferase reporter, 24 h; Potency, µM (titrated, usually from 9.22 µM), without a hit: at the highest dose activation, most hits filed as activators; 320,000 compounds, 2.4% hits; note: % of control where 0% means no effect; nearly all actives have a fitted effect of over 60% in size
#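 NPC1 promoter–luciferase Huh7 cells; 24 h compound; luminescence.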
# SMN2 splice up – SMN2 splice variant enhancement; HEK293 SMN2-luciferase splicing reporter, luminescence, 30-36 h; Potency, µM (doses to about 46.1 µM), for inactives: at the highest dose activity change, positive = activation, hits mostly activators; 210,000 compounds, 2.8% hits; note: % of control where 0% means no effect; nearly all actives have a fitted effect of over 55% in size
#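 qHTS luciferase splicing reporter: luminescence rises when SMN2 exon 7 is included in transfected HEK293 cells. Compound exposure lasted 30-36 h at 37C, with 4.5 mM final sodium butyrate as control, followed by a ONE-Glo read.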
# Rab9 promoter act – activators of Rab9 promoter | Huh7 Rab9 promoter-luciferase reporter, luminescence, 24 h | Potency, µM (doses to about 9.22 µM), for the others: at the top dose activation, negative = inhibition, hits mostly activators | 320,000 compounds, 2.8% hits | AID 485297; note: % of control where 0% means no effect; nearly all actives have a fitted effect of over 60% in size
#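 Measured in stably transfected Huh7 cells bearing a Rab9 promoter–luciferase construct: 24 h compound treatment at 37 °C, followed by luminescence detection.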
# * = called active by the depositor; u = inconclusive; x = not tested or not shown; ! = not confirmed by another sample; [ ] = remark or other dose. Rows were chosen to be rich in hits. Some 7.3% of all compounds tested hit in one or more screens of this group. Calls come from the whole dose curve; as a rule, active = well fitted curve in the direction sought with a large enough effect; inconclusive = small, poorly fitted or top-dose-only effect, or another doubt; inactive = no such curve, though single readings can be large; an effect the other way counts as inactive or inconclusive. Potency is the fitted concentration of half-maximal effect.
SMILES,Luc counter,FLuc counter,NPC1 promoter act,SMN2 splice up,Rab9 promoter act
CNC(=O)c1c(Cl)cnn1-c1ccc(F)cc1,x,-13%,24%,x,26%
COc1cccc(-c2nn(-c3ccc(C)cc3)cc2C(=O)NCC2CCCO2)c1 (centres undefined),x,9.5µM*,-1%,x,13%
CCOc1ccc(NC2=C(OC)C(=O)c3ccccc3C2=O)cc1,-13%,17µM*,15%,-26%,3%
S=C(Nc1ccccc1Cl)N1CCOCC1,3%,2%,-2%,-11%,-2%
Cc1cccc(C(=O)N2CCc3cc(CNC(=O)COc4ccc(Cl)cc4)ccc32)c1,x,-1%,x,x,x
c1ccc(CSc2ccc(-c3cccnc3)nn2)cc1,-3%,21µM*,u,u,u
CCOC(=O)c1cnn(Cc2ccccc2)c1N,-3%,-4%,2%,-4%,0%
COc1cc(-c2nnc(SCC(=O)N3CCCc4ccccc43)o2)cc(OC)c1OC,x,-3%,x,13%,x
COCCCNC(=S)NC(=O)c1ccc(C)cc1,-1%,13µM*,u,14µM*,u
COc1ccc(C2CC(=O)N(CC(=O)Nc3ccc(C(C)=O)cc3)c3ccccc3S2)cc1OC (centres undefined),x,-19%,x,-12%,x
Cc1cc(C)c(C(=O)Cn2nc(C(=O)O)c3ccccc3c2=O)cc1C,x,6µM*,-6%,x,11%
COc1ccc(-c2nc(C)c(C(C)=O)n2O)cc1[N+](=O)[O-],u,17µM*,4%,24%,13%
COc1ccccc1CNC(=O)COc1ccccc1OC,-2%,4%,-2%,-6%,-1%
Cc1nn(-c2ccccc2)c(C)c1/C=N/NC(=O)c1ccccc1O,x,1.9µM*,2%,x,12%
C/C(=N\NC(=O)c1cccnc1)c1ccccc1,x,-11%,21%,x,21%
C=CCOc1ccc(/C=C2\SC(=Nc3cccnc3)NC2=O)cc1,x,7.6µM*,-3%,x,1%
Cc1ccccc1Cn1cc(NC(=O)c2cc(-c3ccco3)on2)cn1,2%,-5%,8%,-18%,10%
COc1ccc(C(=O)c2ccc(OC)c(OC)c2)cc1OC,0%,3%,-2%,-13%,-7%
Cc1ccc(N=Nc2c(O)c3ccccc3[nH]c2=O)c(S(=O)(=O)N(C)C)c1,-2%[7.66 µM],1.3µM*,7%,-2%[9.22 µM],23%
CCOC(=O)c1c(C)[nH]c(C(=O)CSc2nc(C)cc(C)n2)c1C,-3%,0%,-5%,-46%,2%
O=c1[nH]c2cc(Cl)c(Cl)cc2[nH]c1=O,-2%,x,24%[46.1 µM],11µM*!,16%[46.1 µM]
COc1ccc(Cl)cc1NC(=O)CCS(=O)(=O)c1cccc2nonc12,x,-5%,x,0%,x
O=C1N/C(=C\c2nc3ccccc3s2)c2ccccc21,x,0.19µM*,1µM*,x,0.28µM*
Cc1ccc(NC(=O)CSc2nc3c(oc4ccccc43)c(=O)n2-c2ccc(F)cc2)c(C)c1,x,-2%,x,-5%,x
C/C(=N/Nc1nc(-c2ccccc2)cc(-c2ccc(F)cc2)n1)c1cccc(N)c1,-4%,9.5µM*,9%,-45%,-1%
SMILES,Luc counter,FLuc counter,NPC1 promoter act,SMN2 splice up,Rab9 promoter act
CCOC(=O)c1ncc2[nH]c3cccc(OC(C)C)c3c2c1C,-1%[39.9 µM],x,x,x,x
COCC(=O)Nc1nc2ccc(C)cc2s1,-19%,9.5µM*,2.5µM*,10µM*,1.1µM*
Cc1cc(C(=O)COc2cccnc2[N+](=O)[O-])c(C)n1Cc1ccco1,0%,u,9%,-19%,17%
Cc1cccc(Nc2nc(-c3ccc4c(c3)OCCO4)cs2)c1,-4%,2.7µM*,2µM*,11µM*,0.89µM*
O=C(Nc1ccc(SC(F)F)cc1)C12CCC(CC1)C2,-1%,11µM*,28%,16%,30%
Cc1cc(C)nc(NC(=O)c2ccc(Br)cc2)n1,x,2%,2%,x,-2%
Cc1cccc(-n2c(C)cc(/C=N/NC(=O)c3cccc([N+](=O)[O-])c3C)c2C)c1,-1%,-19%,-8%,-17%,-4%
O=C(CC1CC2CCC1C2)OCC(=O)c1c[nH]c2ccccc12 (centres undefined),3%,15µM*,0%,8%,6%
Oc1ccc(/C=N/NC(=S)Nc2cccnc2)c(O)c1,1%,21µM*,-2%,-92%,-18%
